Laboratory results as given in PubChem BioAssay (NCI).
This is part of a sample that, as a whole, favours compounds with a hit. Of some 83,000 tested, about 20% had one in any assay.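 Each cell line was grown in a 96-well plate and treated with one concentration of compound for 48 hours. Values below 10 were considered active.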 Calls of active or inactive are those of the source.

Tests used:
Assay in all cases: NCI-60 one-dose screen, 48 h (100 = growth as untreated, 0 = no growth, -100 = all killed)
HCT-15 colon = conditions: 10 µM unless noted
HT29 colon = conditions: 10 µM unless noted
SNB-75 CNS = conditions: 10 µM unless noted
SNB-19 CNS = conditions: 10 µM unless noted
U251 CNS = conditions: 10 µM unless noted
PC-3 prostate = conditions: 10 µM unless noted
SK-MEL-5 melanoma = conditions: 10 µM unless noted
UACC-62 melanoma = conditions: 10 µM unless noted
SK-MEL-28 melanoma = conditions: 10 µM unless noted
SK-MEL-2 melanoma = conditions: 10 µM unless noted
SN12C renal = conditions: 10 µM unless noted
UO-31 renal = conditions: 10 µM unless noted
TK-10 renal = conditions: 10 µM unless noted
ACHN renal = conditions: 10 µM unless noted
CAKI-1 renal = conditions: 10 µM unless noted
CCRF-CEM leukemia = conditions: 10 µM unless noted
MOLT-4 leukemia = conditions: 10 µM unless noted
LOX IMVI melanoma = conditions: 10 µM
EKVX NSCLC = conditions: 10 µM unless noted
A498 renal = conditions: 10 µM unless noted

Measured: growth

CCCCCCCCCCCCCCCCCC1=NCCCN1CCO
inactive: HCT-15 colon 94% | HT29 colon 101% | SNB-75 CNS 105% | SNB-19 CNS 101% | U251 CNS 98.2% | PC-3 prostate 95.9% | SK-MEL-5 melanoma 103% | UACC-62 melanoma 111% | SK-MEL-28 melanoma 108% | SK-MEL-2 melanoma 111% | SN12C renal 96.8% | UO-31 renal 93.4% | TK-10 renal 116% | ACHN renal 112% | CAKI-1 renal 105% | CCRF-CEM leukemia 97.4% | MOLT-4 leukemia 102%

NC(CS/C(Cl)=C/Cl)C(=O)O (centres undefined)
active: SK-MEL-5 melanoma -60.9% | LOX IMVI melanoma -57.3% | A498 renal -60%
inactive: HCT-15 colon 85.5% | HT29 colon 86.8% | SNB-75 CNS 103% | SNB-19 CNS 85.9% | U251 CNS 84.7% | PC-3 prostate 64.1% | SK-MEL-28 melanoma 73% | SK-MEL-2 melanoma 53.7% | EKVX NSCLC 81.4% | SN12C renal 87% | UO-31 renal 82.6% | TK-10 renal 117% | ACHN renal 95.2% | CAKI-1 renal 89.6% | CCRF-CEM leukemia 66.5% | MOLT-4 leukemia 97.1%

CCC(C)(O)Cc1ccc(Cl)cc1 (centres undefined)
inactive: HCT-15 colon 103% | HT29 colon 103% | SNB-75 CNS 88.2% | SNB-19 CNS 102% | U251 CNS 101% | PC-3 prostate 94.5% | SK-MEL-5 melanoma 91.6% | UACC-62 melanoma 101% | SK-MEL-28 melanoma 112% | EKVX NSCLC 111% | SN12C renal 103% | UO-31 renal 94.2% | TK-10 renal 97.6% | ACHN renal 111% | CAKI-1 renal 101% | A498 renal 89.5% | CCRF-CEM leukemia 105% | MOLT-4 leukemia 98.4%

O=C(CBr)c1ccc(OC(=O)c2ccccc2)cc1
inactive: HCT-15 colon 101% | HT29 colon 115% | SNB-75 CNS 96.5% | SNB-19 CNS 112% | U251 CNS 95.5% | PC-3 prostate 101% | SK-MEL-5 melanoma 107% | UACC-62 melanoma 107% | SK-MEL-28 melanoma 112% | SK-MEL-2 melanoma 111% | EKVX NSCLC 118% | SN12C renal 103% | TK-10 renal 117% | ACHN renal 97.5% | CAKI-1 renal 100% | A498 renal 74.4% | CCRF-CEM leukemia 67.6% | MOLT-4 leukemia 95.3%

Cc1cc(C(=C2C=CC(=Nc3ccccc3)C=C2)c2ccc(Nc3ccccc3)cc2)ccc1N
active: HCT-15 colon -31.7% | HT29 colon -75.4% | SNB-75 CNS -74.6% | SNB-19 CNS -55.4% | U251 CNS -97.4% | PC-3 prostate -60.4% | SK-MEL-5 melanoma -95.9% | UACC-62 melanoma -65.6% | SK-MEL-28 melanoma -82.3% | EKVX NSCLC -42.7% | SN12C renal -63.5% | UO-31 renal -67.4% | TK-10 renal -64.7% | ACHN renal -89.8% | CAKI-1 renal -56.6% | A498 renal -78.8% | CCRF-CEM leukemia 3.34%
inactive: MOLT-4 leukemia 22.2%

CCN1CCCC(Nc2cc(C)nc(/N=C(/N)Nc3ccc(Cl)c(Cl)c3)n2)C1 (centres undefined)
inactive: EKVX NSCLC 31.4%
active: HCT-15 colon -37.2% | HT29 colon -46.9% | SNB-75 CNS -76.8% | SNB-19 CNS -17.5% | U251 CNS -82.4% | PC-3 prostate 7.05% | SK-MEL-5 melanoma -97.6% | UACC-62 melanoma -80.7% | SK-MEL-28 melanoma -87.8% | SK-MEL-2 melanoma -72.7% | SN12C renal 1.64% | UO-31 renal -81.4% | TK-10 renal -88.6% | ACHN renal -25.1% | CAKI-1 renal -40.6% | A498 renal -49.1% | CCRF-CEM leukemia -16.4% | MOLT-4 leukemia -35.4%

CC/C(=C(/CC)c1ccc(O)cc1)c1ccc(O)cc1
inactive: HCT-15 colon 47.2% | HT29 colon 71.5% | SNB-75 CNS 51.8% | SNB-19 CNS 72.7% | U251 CNS 42.5% | PC-3 prostate 75.4% | SK-MEL-5 melanoma 21.4% | UACC-62 melanoma 42.4% | SK-MEL-28 melanoma 60.1% | SK-MEL-2 melanoma 54.6% | EKVX NSCLC 64.7% | SN12C renal 76% | UO-31 renal 73.2% | ACHN renal 67.8% | CAKI-1 renal 45.8% | A498 renal 81.4% | CCRF-CEM leukemia 48.8% | MOLT-4 leukemia 39.9%

CCOC(=O)C1=NN(c2ccccc2)C(=O)/C1=C\N1C(=O)/C(=C/c2cccc(O)c2)SC1=S
inactive: HCT-15 colon 109% | HT29 colon 111% | SNB-75 CNS 97.2% | SNB-19 CNS 94.4% | U251 CNS 89% | PC-3 prostate 88% | SK-MEL-5 melanoma 95% | UACC-62 melanoma 91.9% | SK-MEL-28 melanoma 111% | SK-MEL-2 melanoma 99.6% | EKVX NSCLC 107% | SN12C renal 82.3% | UO-31 renal 76% | TK-10 renal 117% | ACHN renal 99.5% | CAKI-1 renal 100% | A498 renal 94.5% | CCRF-CEM leukemia 93% | MOLT-4 leukemia 95.7%

COc1ccc2c(c1)c(CC(=O)O)c(C)n2C(=O)c1ccc(Cl)cc1
inactive: HCT-15 colon 104% | HT29 colon 111% | SNB-75 CNS 84.7% | SNB-19 CNS 110% | U251 CNS 90.3% | PC-3 prostate 104% | SK-MEL-5 melanoma 93.6% | UACC-62 melanoma 95.5% | SK-MEL-28 melanoma 97.3% | SK-MEL-2 melanoma 106% | EKVX NSCLC 95.9% | SN12C renal 97.4% | UO-31 renal 65.6% | ACHN renal 95.3% | CAKI-1 renal 88.1% | A498 renal 81.9% | MOLT-4 leukemia 113%

O=C1C=Cc2ccccc2/C1=C/c1nc(-c2ccccc2)oc1O
inactive: HCT-15 colon 92.4% | HT29 colon 108% | SNB-75 CNS 70.8% | SNB-19 CNS 102% | U251 CNS 95% | PC-3 prostate 89.1% | SK-MEL-5 melanoma 92.4% | UACC-62 melanoma 93.8% | SK-MEL-28 melanoma 106% | SK-MEL-2 melanoma 99.1% | SN12C renal 94.8% | UO-31 renal 65.5% | TK-10 renal 136% | ACHN renal 81.9% | CAKI-1 renal 86.8% | A498 renal 113% | CCRF-CEM leukemia 110% | MOLT-4 leukemia 96.5%

CCOC(=O)c1cc(CC)sc1NC(=O)CC(C)=O
inactive: HCT-15 colon 19.9% | HT29 colon 47.8% | SNB-75 CNS 44.8% | SNB-19 CNS 29.8% | U251 CNS 34.7% | PC-3 prostate 36.2% | SK-MEL-5 melanoma 54.3% | UACC-62 melanoma 60.4% | SK-MEL-28 melanoma 96.7% | SK-MEL-2 melanoma 61.5% | EKVX NSCLC 51% | UO-31 renal 40.8% | TK-10 renal 70.9% | ACHN renal 39.9% | CAKI-1 renal 53.1% | A498 renal 98.7% | CCRF-CEM leukemia 35.5% | MOLT-4 leukemia 14.4%

N=C(N)Sc1cccc[n+]1[O-]
active: LOX IMVI melanoma -30.9% | CCRF-CEM leukemia -8.85%
inactive: HCT-15 colon 32.8% | HT29 colon 50.3% | SNB-75 CNS 61.5% | SNB-19 CNS 59% | U251 CNS 41.5% | PC-3 prostate 38.1% | SK-MEL-5 melanoma 56.2% | SK-MEL-28 melanoma 26.1% | SK-MEL-2 melanoma 59% | EKVX NSCLC 47.7% | SN12C renal 101% | UO-31 renal 36.1% | TK-10 renal 86.2% | ACHN renal 48.6% | CAKI-1 renal 79.5% | A498 renal 81.7% | MOLT-4 leukemia 12.7%

CN(C)CCSC1=Nc2ccc(Cl)cc2C(c2ccccc2Cl)N(C)C1 (centres undefined)
inactive: HCT-15 colon 62.5% | HT29 colon 50.9% | SNB-75 CNS 11.9% | SNB-19 CNS 63.1% | U251 CNS 71.2% | PC-3 prostate 48.5% | SK-MEL-5 melanoma 68.7% | UACC-62 melanoma 29.2% | SK-MEL-28 melanoma 70.9% | SK-MEL-2 melanoma 81.8% | EKVX NSCLC 81% | SN12C renal 63.8% | UO-31 renal 24.5% | TK-10 renal 64.9% | ACHN renal 74.2% | CAKI-1 renal 20.5% | A498 renal 127% | CCRF-CEM leukemia 85.2% | MOLT-4 leukemia 79.2%

Oc1ccc2ccccc2c1N=Nc1ccccn1
active: LOX IMVI melanoma 6.2% | TK-10 renal 6%
inactive: HCT-15 colon 26.9% | HT29 colon 20.9% | SNB-75 CNS 59.1% | SNB-19 CNS 53.4% | U251 CNS 30.5% | SK-MEL-5 melanoma 23.7% | UACC-62 melanoma 29.8% | SK-MEL-28 melanoma 40.7% | EKVX NSCLC 22.2% | SN12C renal 35.4% | UO-31 renal 33.1% | ACHN renal 11.9% | CAKI-1 renal 11.7% | A498 renal 79.9% | MOLT-4 leukemia 11.4%

Cc1cc2cccnc2c2ncccc12
inactive: HCT-15 colon 37% | HT29 colon 19.7% | SNB-19 CNS 34.1% | U251 CNS 17.2% | PC-3 prostate 47.3% | LOX IMVI melanoma 14.8% | SK-MEL-28 melanoma 32.2% | EKVX NSCLC 40.2% | SN12C renal 22.4% | UO-31 renal 27% | TK-10 renal 11.9% | ACHN renal 18.2% | CAKI-1 renal 12.6% | A498 renal 23.6%
active: SNB-75 CNS 2.75% | SK-MEL-5 melanoma 3.03% | CCRF-CEM leukemia -11.8% | MOLT-4 leukemia 5.73%

CCC1CCCCN1C(=S)N/N=C(\C)c1ccccn1 (centres undefined)
active: HT29 colon -19.5% | U251 CNS 6.56% | SK-MEL-5 melanoma -61.5% | UACC-62 melanoma -39.8% | LOX IMVI melanoma 6.45% | SK-MEL-2 melanoma -11.9% | SN12C renal 7.07% | UO-31 renal -17.6% | ACHN renal 7% | A498 renal -21.9%
inactive: HCT-15 colon 27.3% | SNB-75 CNS 16.1% | SNB-19 CNS 16.2% | SK-MEL-28 melanoma 28% | TK-10 renal 19.7% | CAKI-1 renal 10.4% | MOLT-4 leukemia 13.3%
